From PubChem BioAssay (Tox21)
“And” between values parts separate entries of the source, which are not always exact repeats. Equal entries are not always repeated. Records with an inconclusive call do not appear. Entries that show only a call come without a potency. Where a structure was tested more than once in an assay, its records may differ in their call. The source made the active and inactive calls. Calls follow the shape of the dose curve; as a rule, active = well fitted cell-killing curve with a large enough effect in the repeat runs; inconclusive = weak or mixed curves; inactive = no such curve, though single readings can be large or run the other way.

Experiment: qHTS assay to identify small molecule antagonists of the peroxisome proliferator-activated receptor delta (PPARd) signaling pathway - cell viability counter screen (AID 743213); also: nearly all actives have a fitted effect of over 50% in size
Conditions: PPARd-bla HEK293H viability, CellTiter-Glo luminescence, 17 h; series mostly up to 62 µM
Description: U.S. Tox21 Program National Center for Advancing Translational Sciences [NCATS] NIH Chemical Genomics Center [NCGC] U.S. Environmental Protection Agency [EPA] National Institutes of Environmental Health Sciences [NIEHS] National Toxicology Program [NTP] U.S. Food and Drug Administration [FDA] Tox21 Assay Overview: The peroxisome proliferator-activated receptors (PPARs) are lipid-activated transcription factors of the nuclear receptor superfamily with three distinct subtypes namely PPAR alpha, PPAR delta (PPARd) and PPAR gamma. All these subtypes heterodimerizes with Retinoid X receptor (RXR) and have different physiological functions. […] To identify the compounds that inhibit PPAR-delta signaling, GeneBLAzer PPAR delta UAS-bla HEK293H cell line (Invitrogen, Carlsbad, CA, USA) containing a beta-lactamase reporter gene under the control of an Upstream Activator Sequence (UAS) was used to screen the Tox21 compound library. The cytotoxicity of the Tox21 compound library against the PPARd-bla cell line was tested in parallel by measuring the cell viability using CellTiter-Glo assay (Promega, Madison, WI) in the same wells.
Tox21 Assay Protocol Summary: PPARd-bla cells were dispensed at 3000 cells/5uL/well in 1536-well black wall/clear bottom plates using a Multidrop Combi (Thermo Fisher Scientific, Waltham, MA) dispenser. After the assay plates were incubated at 37 C and 5% CO2 for 5 h, 23 nL of compounds dissolved in DMSO, positive controls or DMSO only was transferred to the assay plate by a Pintool station (Kalypsys, San Diego, CA), followed by addition of 1ul L165041 (300 nM, final concentration in the wells). The assay plates were incubated at 37 C for 17 h, and then 1 uL of LiveBLAzerTM B/G FRET substrate was added using a Bioraptr Flying Reagent Dispenser (FRD) workstation (Beckman Coulter, Indianapolis, IN, USA). The assay plates were incubated at room temperature for 2 h and fluorescence intensity was measured by an Envision plate reader (PerkinElmer, Shelton, CT). For cell viability readout that measures cytotoxicity, 3 ul/well of CellTiter-Glo reagent was added into the assay plates using a Bioraptr FRD. After 30 min incubation at room temperature, the luminescence intensity in the plates was measured using a ViewLux plate reader (PerkinElmer).
Potency is read from the fitted curve at half-maximal effect.

Compound | Potency
C[N+](C)(C)CCCl | inactive
Nc1ccc([N+](=O)[O-])cc1[N+](=O)[O-] | inactive
CCc1ccc(C(=O)NN(C(=O)c2cc(C)cc(C)c2)C(C)(C)C)cc1 | inactive
O=C1NCN(c2ccccc2)C12CCN(CCCOc1ccc(F)cc1)CC2 | inactive
O=C(O)COc1ccc(Cl)cc1 | inactive
CC(Cl)C(C)Cl (stereo not given) | inactive
IC(I)=C(I)I | 12.3 µM (active)
ClCc1ccccc1 | inactive
Cc1ccccc1C(=O)Nc1cccc(OC(C)C)c1 | inactive
CCOP(=S)(Oc1ccc([N+](=O)[O-])cc1)c1ccccc1 (stereo not given) | inactive
S=C=NCc1ccccc1 | inactive
O=C1CN=C(c2ccccc2)c2cc(Cl)ccc2N1CC1CC1 | inactive
Brc1ccc(Oc2ccccc2)cc1 | inactive
Clc1cccc(SC2CCNCC2)n1 | inactive
CCBr | inactive
NCCCNCCCN | 49.7 µM (active)
CCC(Br)(CC)C(=O)NC(N)=O | inactive
N#CCc1ccccc1 | inactive
OC(c1ccc(Cl)cc1)(c1ccc(Cl)cc1)c1cccnc1 | inactive
CCCCN=C=O | inactive

Compound | Potency
CCCCCCCCCCOC(=O)c1ccccc1C(=O)OCCCCCCCCCC | inactive
C/C=C/C=O | inactive
CC1C(=O)C[C@]2(C(C)C)C[C@H]12 (stereo not given in full) | inactive
CCOP(=S)(OCC)SCSCC | inactive
C[C@]12CC[C@H]3[C@@H](CCC4=CC(=O)CC[C@@H]43)[C@@H]1CC[C@@H]2OC(=O)CCC1CCCCC1 | inactive
COc1nn(C(=O)NS(=O)(=O)c2ccccc2OC(F)(F)F)c(=O)n1C | inactive
CC(=O)[C@H]1CC[C@H]2[C@@H]3CC[C@H]4C[C@](C)(O)CC[C@]4(C)[C@H]3CC[C@]12C | inactive
NC(=O)CI | inactive
CCCCCCCCOC(=O)c1ccc(C(=O)OCCCCCCCC)c(C(=O)OCCCCCCCC)c1 | inactive
CS/C(C)=N/OC(=O)N(C)SN(C)C(=O)O/N=C(\C)SC | inactive
CC(=O)c1cc2c(cc1C)C(C)(C)C(C)CC2(C)C (stereo not given) | inactive
CCCCN(N=O)C(=N)N[N+](=O)[O-] | inactive
CCCC(=O)Cl | inactive
CCCCCC[N+](=O)[O-] | inactive
CC(C)(C)c1cc([N+](=O)[O-])cc([N+](=O)[O-])c1O | inactive
O=C(CCl)c1ccc(Cl)cc1Cl | inactive and 29.8 µM (active)
O=NN1CCNCC1 | inactive
O=C(O)C(F)(F)C(F)(F)C(F)(F)C(F)(F)C(F)(F)C(F)(F)C(F)(F)C(F)(F)C(F)(F)C(F)(F)F | inactive
CN1C(=O)NC(=O)C(C)(C2=CCCCC2)C1=O (stereo not given) | inactive
COC(=O)C(Br)CBr (stereo not given) | inactive
